# The entries come from a sample that favours the strongest signals as a whole.
# B1: Awp3 (Candida glabrata), B4UN32 (protein)
# chain: MISFVTLLAILGLLSISWADQTVRSVAGDQRVTDPVIVGDNSILDYYGGSNYDFSNNFEIGRGTLYIGKESYFSSFQSAPTDVPNSFHLLIKNTNNLQNNGQFIIENIKRHANQCSNSSIQVFPINFQNDGEFEIISGGVEGRCCLPTSVIAPQNFLNNGKFYYKVLTDTGSIYSGSCMQNVDIGASTTTTVNNNLWEFTGSINAQINGAVSGAAQINLDGSNMFVNANTFSGQVVNLINGGSFLQTSDPLSNIVVINGLGTSDTGVTSIAVKGKGKSFTYNPSSGIVKLTTVEGKTYAYQIGCGYNTKKFITNNDSGASYESADNFFVLTYSEPYSPQTCQLENSSIFSSNFISTSTSSSSSSSSASSLPSSMSSSLPSSLSSSLSSSLSSSMSSSMSSLFIIPPPYTTTRSSGSSIIDTEIVSFYSTTDSPGHTITGTTTTTLYGPHTHSSVSTPSSSSESSTTSNSSIESSSLPHTSVSSTPESSITPSSNTISSSPTSDFSSVQSSSIMESSSVVASSSVINSSSIVDSSSSSASSLPSSMSSSLSSSMSSSLPSSMSSSLSSSLSSSLSSSMSSSMSSLFIIPPPYTTTRSSGSSIIDTEIVSFYSTTDSPGHTITGTTTTTLYGPHTHSSVSTPSSSSESSTTSNSSIESSSLPHTSVSSTPESSITPSSNTISSSPTSDFSSVQSSSIMESSSVVASSSVINSSSIVDSSSSSASSLPSSMPSSLPSSMSSSLSSSMSSSLSSSLSSSLSSSMSSSMSSLFIIPPPYTTTRSSGSSIIDTEIVSFYSTTDSPGHTITGTTTTTLYGPHTHSSVSTPSSSSESSTTSNSSIESSSLPHTSVSSTPESSITPSSNTISSSPTSDFSSVQSSSIMESSSVVASSSATQSSSVINSSSIVDSSSSSASSLPSSMPSSLPSSLSSSLSSSLSSSMSSSMSSLFIIPPPYTTTRSSGSSIIDTEIVSFYSTTDSPGHTITGTTTTTLYESSIYSSSSSTIQESELSNTSRTTMTSNSSVSISSTSSRSSFSNTKSSTIVISQSASLPDSKTDIILSTSSNIGYSSRSLLSDLGTSISDSDIHHSVLHSTESYSSNESGTNPFTSIASLSNFIPESSSHTSTALGSENSVISSDILTTMSHPVATNSGDKPTTPKRSEQVSTTMTSSGPTPDTSSFDTDGMSAYSRPEFTTNSLEVNKSSTSQLGNNKQTFSNLQLESTRPHSENEVDNNTRLLQSIQQSSTYGTNNVNPLSPTGSISIPLTEDGQGDNNNWNSPATNDLCTQISFNLTATTITVTDRITITDSIHDISSEVITSYIYQTIVDQKTVTQTVDGKSLANKMSSIPKPSSRSLIQPQPPVAIELQEGAASTSRVSLVSLFISIILVLL
# What was measured:
# Assay in all cases: glycan array binding signal (z-score within array); higher = stronger binding
# Details in all cases: glycan notation: IUPAC condensed, linker removed
# [1] = molecular target: Fuc(a1-2)Gal(b1-3)GalNAc(b1-3)Gal(a1-4)Gal(b1-4)Glc
# How it was run: (§1)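 Columns mapping to the same glycan were averaged after glycan names were converted to IUPAC-condensed notation. The data come from 3228 arrays in the Consortium for Functional Glycomics database, limited to those with an available protein sequence. Binding is reported as a within-array Z-score averaged across arrays of one protein sequence and across linkers.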
# [2] = molecular target: Fuc(a1-2)Gal(b1-3)GlcNAc(b1-2)Man(a1-3)[Fuc(a1-2)Gal(b1-3)GlcNAc(b1-2)Man(a1-6)]Man(b1-4)GlcNAc(b1-4)[Fuc(a1-6)]GlcNAc
# How it was run: as §1
# [3] = molecular target: Fuc(a1-2)Gal(b1-4)GlcNAc(b1-2)[Fuc(a1-2)Gal(b1-4)GlcNAc(b1-4)]Man(a1-3)[Fuc(a1-2)Gal(b1-4)GlcNAc(b1-2)Man(a1-6)]Man(b1-4)GlcNAc(b1-4)GlcNAc
# How it was run: as §1
# [4] = molecular target: Fuc(a1-2)Gal(b1-4)[Fuc(a1-3)]GlcNAc(b1-2)Man(a1-3)[Fuc(a1-2)Gal(b1-4)[Fuc(a1-3)]GlcNAc(b1-2)Man(a1-6)]Man(b1-4)GlcNAc(b1-4)[Fuc(a1-6)]GlcNAc
# How it was run: as §1
# [5] = molecular target: Fuc(a1-2)Gal(b1-4)[Fuc(a1-3)]GlcNAc(b1-3)Gal(b1-4)[Fuc(a1-3)]GlcNAc(b1-3)Gal(b1-4)[Fuc(a1-3)]GlcNAc
# How it was run: as §1
# [6] = molecular target: Fuc(a1-2)Gal(b1-4)[Fuc(a1-3)]GlcNAc(b1-3)[Neu5Ac(a2-6)Gal(b1-4)GlcNAc(b1-6)]Gal(b1-4)Glc
# How it was run: as §1
# [7] = molecular target: Fuc(a1-2)[Gal(a1-3)]Gal(b1-4)GlcNAc(b1-2)Man(a1-3)[Fuc(a1-2)[Gal(a1-3)]Gal(b1-4)GlcNAc(b1-2)Man(a1-6)]Man(b1-4)GlcNAc(b1-4)GlcNAc
# How it was run: as §1
# [8] = molecular target: Fuc(a1-2)[GalNAc(a1-3)]Gal(b1-3)GalNAc(b1-3)Gal(a1-4)Gal(b1-4)Glc
# How it was run: as §1
# [9] = molecular target: Fuc(a1-2)[GalNAc(a1-4)]Gal(b1-4)GlcNAc
# How it was run: as §1
# [10] = molecular target: Fuc(a1-3)[Gal(b1-4)]GlcNAc(b1-6)GalNAc
# How it was run: as §1
# Gal(a1-4)GlcNAc = molecular target: Gal(a1-4)GlcNAc
# How it was run: as §1
# [11] = molecular target: Gal(b1-3)GlcNAc(a1-6)Gal(b1-4)GlcNAc
# How it was run: as §1
# [12] = molecular target: Gal(b1-3)GlcNAc(b1-2)Man(a1-3)[Gal(b1-3)GlcNAc(b1-2)Man(a1-6)]Man(b1-4)GlcNAc(b1-4)GlcNAc
# How it was run: as §1
# [13] = molecular target: Gal(b1-3)GlcNAc(b1-3)Gal(b1-4)GlcNAc(b1-6)[Gal(b1-3)GlcNAc(b1-3)]Gal(b1-4)Glc
# How it was run: as §1
# [14] = molecular target: Gal(b1-3)GlcNAc(b1-3)Gal(b1-4)[Fuc(a1-3)]GlcNAc(b1-6)[Gal(b1-3)GlcNAc(b1-3)]Gal(b1-4)Glc
# How it was run: as §1
# [15] = molecular target: Gal(b1-4)GlcNAc(b1-2)Man(a1-3)[Gal(b1-4)GlcNAc(b1-2)Man(a1-6)][GlcNAc(b1-4)]Man(b1-4)GlcNAc(b1-4)[Fuc(a1-6)]GlcNAc
# How it was run: as §1
# [16] = molecular target: Gal(b1-4)GlcNAc(b1-2)Man(a1-3)[Man(a1-6)]Man(b1-4)GlcNAc(b1-4)GlcNAc
# How it was run: as §1
# [17] = molecular target: Gal(b1-4)GlcNAc(b1-2)Man(a1-6)[GlcNAc(b1-2)Man(a1-3)]Man(b1-4)GlcNAc(b1-4)GlcNAc
# How it was run: as §1
# [18] = molecular target: Gal(b1-4)GlcNAc(b1-2)[Gal(b1-4)GlcNAc(b1-4)]Man(a1-3)[Gal(b1-4)GlcNAc(b1-2)[Gal(b1-4)GlcNAc(b1-6)]Man(a1-6)]Man(b1-4)GlcNAc(b1-4)GlcNAc
# How it was run: as §1
# [19] = molecular target: Gal(b1-4)GlcNAc(b1-3)Gal(b1-4)GlcNAc(b1-2)[Gal(b1-4)GlcNAc(b1-3)Gal(b1-4)GlcNAc(b1-6)]Man(a1-6)[Gal(b1-4)GlcNAc(b1-3)Gal(b1-4)GlcNAc(b1-2)Man(a1-3)]Man(b1-4)GlcNAc(b1-4)[Fuc(a1-6)]GlcNAc
# How it was run: as §1
# [20] = molecular target: Gal(b1-4)GlcNAc(b1-3)Gal(b1-4)GlcNAc(b1-3)Gal(b1-4)GlcNAc(b1-2)[Gal(b1-4)GlcNAc(b1-3)Gal(b1-4)GlcNAc(b1-3)Gal(b1-4)GlcNAc(b1-6)]Man(a1-6)[Gal(b1-4)GlcNAc(b1-3)Gal(b1-4)GlcNAc(b1-3)Gal(b1-4)GlcNAc(b1-2)Man(a1-3)]Man(b1-4)GlcNAc(b1-4)[Fuc(a1-6)]GlcNAc
# How it was run: as §1
# [21] = molecular target: Gal(b1-4)GlcNAc(b1-3)Gal(b1-4)GlcNAc(b1-3)Gal(b1-4)GlcNAc(b1-3)Gal(b1-4)GlcNAc(b1-3)Gal(b1-4)GlcNAc(b1-2)Man(a1-3)[Gal(b1-4)GlcNAc(b1-3)Gal(b1-4)GlcNAc(b1-3)Gal(b1-4)GlcNAc(b1-3)Gal(b1-4)GlcNAc(b1-3)Gal(b1-4)GlcNAc(b1-2)Man(a1-6)]Man(b1-4)GlcNAc(b1-4)[Fuc(a1-6)]GlcNAc
# How it was run: as §1
# [22] = molecular target: Gal(b1-4)GlcNAc(b1-3)Gal(b1-4)GlcNAc(b1-3)Gal(b1-4)GlcNAc(b1-3)Gal(b1-4)GlcNAc(b1-3)Gal(b1-4)GlcNAc(b1-2)[Gal(b1-4)GlcNAc(b1-3)Gal(b1-4)GlcNAc(b1-3)Gal(b1-4)GlcNAc(b1-3)Gal(b1-4)GlcNAc(b1-3)Gal(b1-4)GlcNAc(b1-6)]Man(a1-6)[Gal(b1-4)GlcNAc(b1-3)Gal(b1-4)GlcNAc(b1-3)Gal(b1-4)GlcNAc(b1-3)Gal(b1-4)GlcNAc(b1-3)Gal(b1-4)GlcNAc(b1-2)Man(a1-3)]Man(b1-4)GlcNAc(b1-4)[Fuc(a1-6)]GlcNAc
# How it was run: as §1
# [23] = molecular target: Gal(b1-4)GlcNAc(b1-3)Gal(b1-4)GlcNAc(b1-3)GalNAc
# How it was run: as §1
# [24] = molecular target: Gal(b1-4)GlcNAc(b1-3)Gal(b1-4)GlcNAc(b1-6)[Gal(b1-3)]GalNAc
# How it was run: as §1
# [25] = molecular target: Gal(b1-4)GlcNAc(b1-3)Gal(b1-4)[Fuc(a1-3)]GlcNAc(b1-3)Gal(b1-4)[Fuc(a1-3)]GlcNAc
# How it was run: as §1
# [26] = molecular target: Gal(b1-4)GlcNAc(b1-3)GalNAc
# How it was run: as §1
# [27] = molecular target: Gal(b1-4)GlcNAc(b1-3)[Fuc(a1-3)GlcNAc(b1-6)]Gal(b1-4)Glc
# How it was run: as §1
# Gal3S(b1-4)Glc = molecular target: Gal3S(b1-4)Glc
# How it was run: as §1
# Gal4S6S(b1-4)GlcNAc = molecular target: Gal4S6S(b1-4)GlcNAc
# How it was run: as §1
binder,measurement,setting,value
B1,glycan array binding signal (z-score),[1],2.34
same,glycan array binding signal (z-score),[2],1.49
same,glycan array binding signal (z-score),[3],3.23
same,glycan array binding signal (z-score),[4],-0.693
same,glycan array binding signal (z-score),[5],1.19
same,glycan array binding signal (z-score),[6],-1.1
same,glycan array binding signal (z-score),[7],2.45
same,glycan array binding signal (z-score),[8],2.28
same,glycan array binding signal (z-score),[9],-0.218
same,glycan array binding signal (z-score),[10],0.39
same,glycan array binding signal (z-score),Gal(a1-4)GlcNAc,2.25
same,glycan array binding signal (z-score),[11],0.259
same,glycan array binding signal (z-score),[12],2.55
same,glycan array binding signal (z-score),[13],1.3
same,glycan array binding signal (z-score),[14],2.48
same,glycan array binding signal (z-score),[15],1.4
same,glycan array binding signal (z-score),[16],-0.338
same,glycan array binding signal (z-score),[17],0.07
same,glycan array binding signal (z-score),[18],-0.258
same,glycan array binding signal (z-score),[19],-1.19
same,glycan array binding signal (z-score),[20],1.96
same,glycan array binding signal (z-score),[21],0.113
same,glycan array binding signal (z-score),[22],-0.313
same,glycan array binding signal (z-score),[23],1.03
same,glycan array binding signal (z-score),[24],-0.292
same,glycan array binding signal (z-score),[25],0.452
same,glycan array binding signal (z-score),[26],-0.074
same,glycan array binding signal (z-score),[27],-0.665
same,glycan array binding signal (z-score),Gal3S(b1-4)Glc,-0.288
same,glycan array binding signal (z-score),Gal4S6S(b1-4)GlcNAc,0.372

# From the supplement of paper PMC8728848
